The source of these data is PubChem BioAssay AID2507 (National Center for Advancing Translational Sciences (NCATS), 2010).

SMILES strings stand for the structures. Inconclusive results are not listed. Entries that show only a call come without a potency. Calls of active or inactive are those of the source. The call rests on the fitted dose curve; in most records, active means well fitted inhibition curve with a large enough effect; inconclusive means small, poorly fitted or top-dose-only effect, or effect the other way; inactive means flat fitted curve, though single readings scatter.

This experiment is described as follows: Secondary Assay for General miRNAs Modulators and/or Inhibitors/Activators of miR-21: miR-30 Firefly Luciferase Assay. The settings on record: HeLa miR-30 FLuc reporter, luminescence, 48 h; series mostly up to 38.3 µM. The source says:
MLSCN Grant: 1 R21 NS059478-01 Assay Provider: Qihong Huang, The Wistar Institute NCGC Assay Overview: MicroRNAs (miRNAs) are endogenously encoded small (~20-25 nucleotides), nonprotein-coding RNAs that are involved in post-transcriptional repression of target messenger RNAs (mRNAs) (Le and Hannon, 2004). Estimated to be involved in the regulation of 30% of all protein-coding mRNAs (Filipowicz et al., 2008), miRNAs play a significant role in many biological processes including cellular differentiation and tissue development (Ghildiyal and Zamore, 2009). […] Compounds active in the miR-21 FLuc assay were clustered using Leadscope and active chemical series were prioritized based on chemical properties, potential for medicinal chemistry optimization, and SAR. Within each chemical series, representative compounds were re-acquired to test for activity in a secondary assay based on the quality of their CRC, efficacy, and potency. The secondary assay to determine if compounds active in the miR-21 FLuc assay were potentially specific for miR-21 and were not general modulators of the miRNA pathway was another cell-based FLuc reporter gene assay, this time targeting miR-30. Compounds found active in both the miR-21 FLuc and miR-30 FLuc assays are not considered miR-21 specific compounds, and may be general miRNA modulators.
NCGC Assay Protocol Summary: Reagents: HeLa cells stably expressing firefly luciferase (FLuc) under the control of a CMV promoter (upstream) and a miR-30 binding sequence directly downstream of the gene. These cells also stably express miR-30. Control compounds used were compound C3 (provided by collaborator), N6-phenyladenosine (MP Biomedicals, 0215379625), and DMSO. Assay Summary: 6uL of HeLa miR-30-FLuc cells in assay buffer (DMEM, Invitrogen #21063-029; 10% FBS, HyClone #SH30071.03) were dispensed at 1000cells/well (1.7 x 10^5 cells/mL) into Greiner solid-white TC-treated 1536-well plates using a Multidrop Combi (Thermo Fisher Scientific). Plates were incubated for one hour at 37 degree Celsius, 95% humidity, 5% CO2. These assay plates were then treated with 23nL of compound or DMSO using a Kalypsys pin tool, which allows for delivery of a 24-point titration of each compound to the assay plate, with a final compound concentration ranging from approximately 40uM to 5pM. Assay plates were then incubated for 48 hours. After incubation, plates were allowed to come to RT for one hour prior to delivery of 3uL of 3X luciferase detection reagent. After a 15 minute incubation to allow for cell lysis, luciferase activity was measured using a ViewLux CCD imager (PerkinElmer), with an average exposure time of 2-12 seconds. Keywords: NIH Roadmap, MLPCN, MLSMR, qHTS, miR-21, miR-30, microRNA, firefly luciferase, FLuc.
As for `COc1ccc(-n2nnc(-c3nc(-c4cccs4)no3)c2N)cc1OC`, the Potency result is “inactive”.
